Here are results for 17 compounds from PubChem BioAssay (Tox21).

A number with no mark means an inactive call. Results filed as inconclusive are left out. Active and inactive are the calls of the source. Calls come from the whole dose curve; as a rule, active = well fitted curve in the direction sought with a large enough effect in the repeat runs; inconclusive = weak or mixed curves; inactive = no such curve, though single readings can be large; an effect the other way counts as inactive or inconclusive.

The nature of test [1]: Caspase-3/7 induction in CHO-K1 cells by small molecules, qHTS cell viability counter screen (AID 1346979). Note: nearly all actives have a fitted effect of over 35% in size. Note: potency is the fitted concentration of half-maximal effect. A digest of the protocol: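 Seeding: 1,500 CHO-K1 cells/well. Rest: 5hr, 37C. Treatment: compounds in DMSO, 16hr. Read: CellTiter-Fluor, 1hr, fluorescence.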
A general note: In qHTS, concentration-response curves come from the screen itself.

Test [2] in a line: Caspase-3/7 induction in CHO-K1 cells by small molecules, qHTS assay (AID 1346980). Note: nearly all actives have a fitted effect of over 15% in size. Note: potency is the fitted concentration of half-maximal effect. A digest of the protocol: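 Luminescent Caspase-Glo 3/7 read (30min, room temperature) quantified apoptosis induction. Cells were wild-type CHO-K1, treated with compound for 17hr at 37 C and 5% CO2.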
Test [3] can be described thus: Caspase-3/7 induction in HepG2 cells by small molecules, qHTS cell viability counter screen (AID 1346981). Note: nearly all actives have a fitted effect of over 30% in size. Note: potency is the fitted concentration of half-maximal effect. The procedure, abridged:
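Cell viability is measured as a cytotoxicity counter screen alongside the Caspase-Glo 3/7 readout in identical wells. Wild-type HepG2 cells are treated with test compounds for 16 hr at 37 C before CellTiter-Fluor addition and a 1-hr incubation.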

The target in test [4] is Cytochrome P450 2C9 (Homo sapiens) (UniProt P11712). Nature of the test: Cytochrome P450 Family 2 Subfamily C Member 9 (CYP2C9) small molecule antagonists: luciferase reporter qHTS assay (AID 1671198). Note: nearly all actives have a fitted effect of over 50% in size. Note: potency is the fitted concentration of half-maximal effect. The procedure, abridged:
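Enzyme-substrate mix preincubated with compound 10 min at room temperature; reaction started with NADPH regeneration solution, 1 h 37C. Luminescent luciferin product read after 20 min detection reagent.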
In general terms: Reporter assays use an easily measured gene product as a stand-in for the process of interest.

Test [5] deals with Nuclear receptor subfamily 1 group I member 2 (Homo sapiens) (UniProt O75469). Description: Human pregnane X receptor (PXR) small molecule agonists, qHTS assay (AID 1346982). Note: nearly all actives have a fitted effect of over 35% in size. Note: potency is the fitted concentration of half-maximal effect. A digest of the protocol:
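Cells: HepG2 stably carrying PXR-Luc. Medium held 5% charcoal-stripped FBS. Compounds in DMSO added after 5 hr plating, incubated 24 hr, then luminescence quantified with ONE-Glo.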

For test [6], the target named is Cytochrome P450 2C19 (Homo sapiens) (UniProt P33261). Description: Cytochrome P450 Family 2 Subfamily C Member 19 (CYP2C19) small molecule antagonists: luciferase reporter qHTS assay (AID 1671197). Note: nearly all actives have a fitted effect of over 65% in size. Note: potency is the fitted concentration of half-maximal effect. The procedure, abridged: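 Enzyme-substrate mix with proluciferin substrate (P450-Glo CYP2C19 system) preincubated with compounds 10 min at room temperature; NADPH regeneration solution added, 37C for 1 h; detection reagent stops reaction, luminescence read after 20 min. Ketoconazole positive control.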
Chain of Cytochrome P450 2C19 (Homo sapiens) (P33261 whole entry, looked up): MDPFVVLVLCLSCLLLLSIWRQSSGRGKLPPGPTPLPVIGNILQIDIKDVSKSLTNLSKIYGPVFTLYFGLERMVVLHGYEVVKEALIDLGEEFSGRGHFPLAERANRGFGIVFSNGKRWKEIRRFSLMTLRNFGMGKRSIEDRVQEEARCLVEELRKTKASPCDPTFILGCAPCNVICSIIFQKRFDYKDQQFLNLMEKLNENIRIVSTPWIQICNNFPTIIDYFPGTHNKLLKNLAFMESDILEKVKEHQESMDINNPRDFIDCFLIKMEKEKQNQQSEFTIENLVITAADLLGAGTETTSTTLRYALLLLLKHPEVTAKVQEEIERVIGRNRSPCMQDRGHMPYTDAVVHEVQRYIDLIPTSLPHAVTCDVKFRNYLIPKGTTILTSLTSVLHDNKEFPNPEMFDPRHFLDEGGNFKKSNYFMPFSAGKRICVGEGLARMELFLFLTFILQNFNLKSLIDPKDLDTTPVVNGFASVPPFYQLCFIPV

The target of test [7] is Cytochrome P450 2D6 (Homo sapiens) (UniProt P10635). Nature of the test: Cytochrome P450 Family 2 Subfamily D Member 6 (CYP2D6) small molecule antagonists: luciferase reporter qHTS assay (AID 1671196). Note: nearly all actives have a fitted effect of over 50% in size. Note: potency is the fitted concentration of half-maximal effect. A digest of the protocol:
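Enzyme and proluciferin substrate were first combined with test chemical for 10 min at room temperature. Adding NADPH regeneration solution started a 1 h reaction, stopped with luciferin detection reagent and read by luminescence 20 min later.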

In test [8] the target is Nuclear receptor subfamily 1 group I member 2 (Rattus norvegicus) (UniProt Q9R1A7). Nature of the test: Rat pregnane X receptor (rPXR) activation by small molecules, qHTS assay (AID 1346983). Note: nearly all actives have a fitted effect of over 20% in size. The conditions noted are these: rPXR luciferase reporter cells, One-Glo luminescence, 24 h; max activation: active compounds read high. A digest of the protocol: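 Luminescent readout (One-Glo luciferase, 30 min room temperature) followed 24 hr compound treatment at 37 C of rPXR cells plated 2,000 per well and preincubated 5hr; qHTS format with compounds delivered in DMSO.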
Chain of Nuclear receptor subfamily 1 group I member 2 (Rattus norvegicus) (Q9R1A7 whole entry, looked up): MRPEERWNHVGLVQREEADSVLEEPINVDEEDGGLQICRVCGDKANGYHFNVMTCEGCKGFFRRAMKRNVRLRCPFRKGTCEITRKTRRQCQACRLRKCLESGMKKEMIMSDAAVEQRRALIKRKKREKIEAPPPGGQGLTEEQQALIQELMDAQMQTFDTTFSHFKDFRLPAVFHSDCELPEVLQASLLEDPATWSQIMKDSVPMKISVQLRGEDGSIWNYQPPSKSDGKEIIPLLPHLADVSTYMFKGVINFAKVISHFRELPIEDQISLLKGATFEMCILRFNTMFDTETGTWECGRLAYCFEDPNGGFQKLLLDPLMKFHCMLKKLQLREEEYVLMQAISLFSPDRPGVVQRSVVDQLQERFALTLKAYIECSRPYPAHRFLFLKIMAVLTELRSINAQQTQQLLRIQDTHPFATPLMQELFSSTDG

The target of test [9] is Nuclear receptor subfamily 1 group I member 2 (Homo sapiens) (UniProt O75469). Description: CYP3A4 induction through human pregnane X receptor (PXR) by small molecules, qHTS assay (AID 1346984). Note: nearly all actives have a fitted effect of over 40% in size. A digest of the protocol:
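Quantitative HTS in DPX-2 cells, i.e. HepG2 transfected with PXR response element and CYP3A4-promoter luciferase. Compounds in DMSO incubated 24hr at 37C; then P450-Glo CYP3A4 substrate, 3uM final, 3hr; One-Glo luminescence.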

The target is the same in test [10]. Nature of the test: Human pregnane X receptor (PXR) activation by small molecules, qHTS assay (AID 1346985). Note: nearly all actives have a fitted effect of over 40% in size. Note: potency is the fitted concentration of half-maximal effect. A digest of the protocol:
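DPX-2 cells (HepG2 co-transfected with a PXR response element and a CYP3A4-promoter luciferase construct) were seeded at 2,000 per well, rested 5 hr at 37C, then exposed to DMSO-dissolved compounds for 24 hr. Activation was read as luciferase luminescence.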
% is set by controls: 0 for no effect and ±100 for the full control effect.

Chain of Cytochrome P450 2D6 (Homo sapiens) (P10635 whole entry, looked up): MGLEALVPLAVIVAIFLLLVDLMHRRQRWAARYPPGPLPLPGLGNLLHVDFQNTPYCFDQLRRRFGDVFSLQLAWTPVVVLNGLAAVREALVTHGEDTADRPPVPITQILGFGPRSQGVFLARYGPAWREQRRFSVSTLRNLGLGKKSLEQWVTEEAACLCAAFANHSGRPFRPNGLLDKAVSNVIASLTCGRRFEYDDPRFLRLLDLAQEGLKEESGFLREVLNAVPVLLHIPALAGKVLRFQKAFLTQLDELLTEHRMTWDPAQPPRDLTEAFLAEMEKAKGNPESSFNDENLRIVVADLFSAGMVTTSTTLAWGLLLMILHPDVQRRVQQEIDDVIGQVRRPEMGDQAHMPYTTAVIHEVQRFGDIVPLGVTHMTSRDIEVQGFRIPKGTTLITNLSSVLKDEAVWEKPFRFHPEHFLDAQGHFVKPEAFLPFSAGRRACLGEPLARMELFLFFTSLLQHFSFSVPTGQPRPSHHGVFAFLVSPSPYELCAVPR
Chain of Nuclear receptor subfamily 1 group I member 2 (Homo sapiens) (O75469 whole entry, looked up): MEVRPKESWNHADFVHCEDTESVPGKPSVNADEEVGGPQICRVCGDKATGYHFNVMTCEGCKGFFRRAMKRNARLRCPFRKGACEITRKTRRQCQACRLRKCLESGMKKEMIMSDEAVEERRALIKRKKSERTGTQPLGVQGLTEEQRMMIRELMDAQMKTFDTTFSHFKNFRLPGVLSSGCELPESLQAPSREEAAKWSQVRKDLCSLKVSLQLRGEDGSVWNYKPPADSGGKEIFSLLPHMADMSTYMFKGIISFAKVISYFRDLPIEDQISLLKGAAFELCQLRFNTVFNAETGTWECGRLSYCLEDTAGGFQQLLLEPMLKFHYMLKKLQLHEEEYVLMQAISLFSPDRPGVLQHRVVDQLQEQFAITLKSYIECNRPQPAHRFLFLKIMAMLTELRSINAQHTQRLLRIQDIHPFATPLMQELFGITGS
Chain of Cytochrome P450 2C9 (Homo sapiens) (P11712 whole entry, looked up): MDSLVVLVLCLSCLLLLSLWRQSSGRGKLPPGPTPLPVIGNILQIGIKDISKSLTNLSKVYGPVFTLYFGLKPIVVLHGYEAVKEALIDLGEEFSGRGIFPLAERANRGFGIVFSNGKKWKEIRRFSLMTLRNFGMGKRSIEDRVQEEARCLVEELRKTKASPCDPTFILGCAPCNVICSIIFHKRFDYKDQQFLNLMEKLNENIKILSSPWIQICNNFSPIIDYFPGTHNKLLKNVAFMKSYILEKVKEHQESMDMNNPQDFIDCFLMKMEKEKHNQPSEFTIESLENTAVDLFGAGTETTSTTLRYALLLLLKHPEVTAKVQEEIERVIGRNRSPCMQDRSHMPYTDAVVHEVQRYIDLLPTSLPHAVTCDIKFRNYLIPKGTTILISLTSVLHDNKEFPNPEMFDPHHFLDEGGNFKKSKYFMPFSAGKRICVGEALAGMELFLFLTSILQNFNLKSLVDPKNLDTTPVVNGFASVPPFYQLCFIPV

On to `CC(C)OC(=O)c1cc2c(OCC(O)CNC(C)(C)C)cccc2[nH]1` (stereo not drawn), for which the Potency result in [1], in test [2], in test [3] and in [4] was “inactive” throughout.
`O=C(OCC(COC(=O)c1ccccc1)(COC(=O)c1ccccc1)COC(=O)c1ccccc1)c1ccccc1`: the Potency entry in test [1], in test [2], in [3] and in test [5] was “inactive” each time. In addition, the Potency in [6] was 3.55 µM (active); in test [4], 5.63 µM (active).
With `Clc1ccc2cc3ccccc3cc2c1`, the Potency entry in [1], in test [2], in test [3] and in test [7] was “inactive” each time. Moreover, the Potency in test [6] was 79.6 µM (active).
For `Cc1c(C)c2c(c(C)c1OC(=O)CCC(=O)O)CC[C@@](C)(CCC[C@H](C)CCC[C@H](C)CCCC(C)C)O2`, the Potency entry in [1], in test [2], in test [9], in test [10], in test [7] and in test [4] was “inactive” each time. Besides, the Potency in [5] is 19.5 µM (active). Moreover, in test [8], the max activation is -1.35%.
In the case of `COc1c(C)c2c(c(O)c1C/C=C(\C)CCC(=O)O)C(=O)OC2`, the Potency in [1] was 1.19 µM (active). Also, the Potency result in [2], in test [5], in test [9], in test [10], in [7] and in test [6] was “inactive” in each case. The Potency result in test [4] was “inactive”.
As to `O=[N+]([O-])c1cc([N+](=O)[O-])c2ccc(S(=O)(=O)O)cc2c1O`, the results for the Potency in test [1] and in [3] were 21.6 µM (active) and 24.2 µM (active), respectively.
Consider `CCCCCCCC[N+](CCCCCCCC)(CCCCCCCC)CCCCCCCC`, for which the Potency is 8.62 µM (active) in [1]; 21.6 µM (active) in test [3]; 3.06 µM (active) in [5]; 0.563 µM (active) in test [7]; 35.5 µM (active) in test [4].
For the compound `Nc1nc2ccccc2n1Cc1ccc(F)cc1`, the Potency was 23.7 µM (active) in [1], 26.6 µM (active) in test [5] and 0.692 µM (active) in [7]. Further, the Potency entry in test [2] and in [4] was “inactive” in each case.
For `CCc1cc(SCc2sc(-c3ccc(C(F)(F)F)cc3)nc2CN2CCN(c3ccc(OC)cc3)CC2)ccc1OCC(=O)O`, the Potency in [1] was 24.3 µM (active); in test [3] it was 24.3 µM (active); in [5] it was 48.6 µM (active); in [4], 20 µM (active). In addition, the Potency result in test [7] is “inactive”.
On to `CCOc1nc2cccc(C(=O)OC(C)OC(=O)OC3CCCCC3)c2n1Cc1ccc(-c2ccccc2-c2nn[nH]n2)cc1` (stereo not drawn), for which the Potency in test [1] was 34.3 µM (active); in [2], 43.2 µM (active); in test [5], 24.3 µM (active); in [4], 10 µM (active).
Take `C=C(C)C(=O)OCC(O)COc1ccc(C(C)(C)c2ccc(OCC(O)COC(=O)C(=C)C)cc2)cc1` (stereo not drawn): the Potency in test [1] was 54.5 µM (active); in test [5], 27.3 µM (active); in test [7], 39.9 µM (active); in test [6], 7.1 µM (active); in [4], 3.99 µM (active). Further, the Potency result in [2] was “inactive”.
Consider `CSc1cnc(C)cn1`, for which the Potency entry in [1], in test [3], in test [5], in [6] and in test [4] was “inactive” throughout.
`CC[C@@]1(O)C(=O)OCc2c1cc1n(c2=O)Cc2c-1nc1ccccc1c2/C=N/OC(C)(C)C`: the values for the Potency in test [1] and in test [2] were 0.75 µM (active) and 11.9 µM (active), respectively. For the same compound, the Potency entry in test [5] and in test [6] was “inactive” each time.
Turning to `OC1(c2ccc(Cl)c(C(F)(F)F)c2)CCN(CCCC(c2ccc(F)cc2)c2ccc(F)cc2)CC1`, the Potency in [1] is 13.3 µM (active); in test [3], 18.8 µM (active); in [7] it was 4.9 µM (active); in test [6], 15.5 µM (active); in [4] it was 8.71 µM (active). For the same compound, the Potency entry in test [5] was “inactive”.
Turning to `Oc1c(Cl)cc(Cl)c2cccnc12`, the Potency in test [1] is 11.9 µM (active); in test [5], 26.6 µM (active); in test [10], 28.2 µM (active). Moreover, the Potency result in test [3] is “inactive”.
As for `OCc1c[nH]c2ccccc12`, the Potency was 64.8 µM (active) in test [1], 24.3 µM (active) in test [5], 2.52 µM (active) in test [6] and 7.52 µM (active) in [4]. Moreover, the Potency result in [2] was “inactive”.
`CCCCCCCCCCCCc1ccc(O)cc1`: the Potency in [1] is 43.3 µM (active); in test [3] it was 61.1 µM (active); in [5], 9.69 µM (active); in test [6], 1.59 µM (active); in [4], 6.33 µM (active). Besides, in test [7], the Potency result is “inactive”.
